Measured values: PubChem BioAssay AID1224865 (Sanford-Burnham Center for Chemical Genomics, 2016)
Screen size: about 360,000 compounds; about 1,100 (0.31%) were called active. What follows is part of a selection rich in actives, with near analogues and random picks from the rest. Unmarked numbers belong to inactive results. No stated cut-off is given here; in the data, active means activity change above about 30% (passing the limit was not always enough); inactive means the rest.

What follows are compounds tested against Hepatocyte nuclear factor 4-alpha (Homo sapiens) (UniProt P41235) (assay: HNF4-alpha DNA association modulation – biochemical, fluorescence polarization, FITC-DNA, primary screen (AID 1224865)). Details: HNF4a-FITC DNA binding, 1 h, at 10 µM, active compounds read high.
Chain of Hepatocyte nuclear factor 4-alpha (Homo sapiens) (P41235 whole entry, looked up): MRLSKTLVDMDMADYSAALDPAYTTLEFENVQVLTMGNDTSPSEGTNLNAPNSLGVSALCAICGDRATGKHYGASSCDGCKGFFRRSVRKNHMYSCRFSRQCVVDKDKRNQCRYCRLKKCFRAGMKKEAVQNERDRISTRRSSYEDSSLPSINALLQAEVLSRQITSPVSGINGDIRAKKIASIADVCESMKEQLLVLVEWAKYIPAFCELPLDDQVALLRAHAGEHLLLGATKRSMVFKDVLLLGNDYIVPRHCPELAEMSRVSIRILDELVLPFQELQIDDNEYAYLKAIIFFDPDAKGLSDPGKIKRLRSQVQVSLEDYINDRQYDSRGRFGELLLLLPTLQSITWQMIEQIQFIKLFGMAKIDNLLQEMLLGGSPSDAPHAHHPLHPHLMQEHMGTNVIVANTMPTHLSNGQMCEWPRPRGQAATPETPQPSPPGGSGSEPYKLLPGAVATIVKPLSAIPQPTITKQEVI
In the case of Cc1nc(SCC(=O)N2CC(=O)Nc3ccccc32)c2c(C)c(C)sc2n1, the activity change was -0.27%.
CCN1/C(=C\c2ccc3ccccc3[n+]2CC)Sc2cc(C)ccc21 was tested, and the activity change was 81.5% (active).
For COc1ccccc1CNC(=O)c1ccc(N(C)S(=O)(=O)c2ccc(C)cc2)cc1, the activity change was 0.49%.
Compound COc1cccc(-c2nc3nc(C)cc(C)n3c2NC2CCCCC2)c1 has an activity change of 3.94%.
CCOC(=O)C1CCCN(C(=O)CSc2nnc3nc(C)cc(C)n23)C1 (stereo not given) was tested, and the activity change was -2.41%.
In the case of CN1C(=O)C(CC(N)=O)N(NC(=O)c2ccc(Cl)cc2)C1=S (stereo not given), the activity change was -1.5%.
O=c1cc(CN2CCCCCCC2)c2c(ccc3ccccc32)o1 was tested, and the activity change was -1.79%.
Work on Cc1nc(SCC(=O)N2CCc3ccccc3C2)c2c(C)c(C)sc2n1 yielded an activity change of -0.31%.
With Cc1ccc(-c2cnc(C(O)c3cc(Cl)cc(Cl)c3)[nH]2)cc1 (stereo not given) the activity change was 2.03%.
Work on Cc1cccc(C)c1NC(=O)C(c1ccc(C(F)(F)F)cc1)n1c(=O)c(-c2ccco2)nc2ccccc21 (stereo not given) yielded an activity change of 26.7%.
For COC(=O)[C@]1(C)N[C@H](c2ccc(-c3ccc(Cl)c(Cl)c3)cc2)[C@@H]2C(=O)N(C)C(=O)[C@@H]21, the activity change was -0.96%.
Work on CCc1ccc(C2C(C#N)=C(N)N(N(C)C)C3=C2C(=O)CCC3)s1 (stereo not given) yielded an activity change of 0.21%.
CCOC(OCC)c1ccc(/C=C\c2nccc(N)n2)cc1 was tested, and the activity change was 2.56%.
COCCCn1c(=O)/c(=C/c2ccccc2OC(C)C)s/c1=C(\C#N)C(=O)Nc1ccc(C(=O)O)cc1 showed an activity change of 21.5%.
For Cc1cccc2cc3c(N)c(C(=O)N4CCCc5ccccc54)sc3nc12, the activity change was 47.6% (active).
Work on COC(=O)c1c(NC(=O)CN2CCN(S(=O)(=O)c3ccccc3[N+](=O)[O-])CC2)sc2c1CCC(C)C2 (stereo not given) yielded an activity change of 0.7%.
Cc1oc2nc(SCC(=O)Nc3ccc(S(N)(=O)=O)cc3)nc(NC(=O)c3ccccc3)c2c1C was tested, and the activity change was -0.08%.
C=CCn1c(SCC(=O)NC23CC4CC(CC(C4)C2)C3)nc(O)cc1=O was tested, and the activity change was 2.14%.
O=C(Nc1cccc(-c2nc3ccccc3[nH]2)c1)c1ccc(C(=O)Nc2cccc(-c3nc4ccccc4[nH]3)c2)cc1 was tested, and the activity change was 81.8% (active).
Compound O=[N+]([O-])c1ccc(COc2ccccc2CN2CCOCC2)cc1 has an activity change of 4.14%.
